A549 tox – Nrf2 qHTS screen for inhibitors: counterscreen for cytotoxicity; AID 504648, 2011; Potency, µM (series often up to 46 µM), for the others: top-dose activity change, negative = cytotoxicity, usual class: inhibitors; A549 ARE-Fluc cells, CellTiter-Fluor viability, 18-24 h; 390,000 tested, 0.16% active; further: on the % scale 0 is the no-effect control and ±100 the full control effect
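Cytotoxicity counterscreen: CellTiter-Fluor fluorescence was measured in A549 ARE_Fluc cells after 18-24 h of compound exposure in a concentration series. The subsequent BugLite luminescent read reports ARE-luciferase activity.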
HepG2 tox – qHTS for Inhibitors of TGF-b: Cytotox Counterscreen; HepG2 CAGA-GFP viability, ATP luminescence, 18 h; Potency, µM (series often up to 46.1 µM), for the others: at the highest dose activity change, negative = cytotoxicity, hits mostly cytotoxic; 410,000 tested, 0.76% active; AID 588856, 2011
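HepG2 CAGA-GFP cells (1000/well, DMEM with 1% FBS) received compound, then TGF-beta at 500 pg/mL final, and were incubated 18 hours at 37 degrees C. Viability was read by CellTiter-Glo luminescence. Media-only wells were set as complete cell-killing and DMSO as no toxicity.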
ATXN viability – Viability Counterscreen for Primary qHTS for Inhibitors of ATXN expression. AID 651635, 2014. Potency, µM (doses to about 56.7 µM), hits mostly cytotoxic. S2 cells (HEK-293 line with an ATXN2-luciferase reporter) viability, CellTiter-Fluor protease fluorescence, 24 h. 400,000 tested, 0.49% active; further: nearly all actives have a fitted effect of over 40% in size
TGFb SMAD3 inh – qHTS for Inhibitors of TGF-b; HepG2 CAGA-GFP TGF-b/SMAD3 reporter, GFP fluorescence, 18 h; TGF-beta stimulated, 500 pg/mL final; Potency, µM (titrated, usually from 46.1 µM), for the others: at the highest dose activity, negative = inhibition, hits mostly inhibitors; 410,000 tested, 1.2% active; AID 588855, 2011; further: on the % scale 0 is the no-effect control and ±100 the full control effect; nearly all actives have a fitted effect of over 65% in size
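HEPG2 CAGA-GFP cells (1000/well, DMEM with 1% FBS) were pre-incubated 2 h at 37 degrees C, given compound by pin tool, then stimulated with TGF-beta at 500 pg/mL final for 18 h before per-cell GFP fluorescence imaging.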
Nrf2 inh – Nrf2 qHTS screen for inhibitors. A549 ARE-Fluc reporter, luciferase luminescence, 18-24 h. Potency, µM (titrated, usually from 46 µM), for inactives: top-dose activity change, negative = inhibition, hits mostly inhibitors. 360,000 tested, 2.1% active; further: on the % scale 0 is the no-effect control and ±100 the full control effect; nearly all actives have a fitted effect of over 60% in size
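Concentration-response testing used A549 ARE_Fluc cells at 5000 cells/well. Following an 18-24 h compound incubation, viability was read by fluorescence (Ex 405/Em 525) and luciferase output by luminescence.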
ATXN2 expr inh – Primary qHTS for Inhibitors of ATXN expression; HEK-293 ATXN2-luciferase reporter, luminescence, 24 h; Potency, µM (series often up to 57 µM), for inactives: at the highest dose activity change, negative = inhibition, usual class: inhibitors; 360,000 tested, 0.72% active; AID 1745845, 2022; further: on the % scale 0 is the no-effect control and ±100 the full control effect; nearly all actives have a fitted effect of over 55% in size
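ATXN2-luciferase reporter cells (luciferase flanked by upstream and downstream ATXN2 gene portions) were treated 24 h at 37 °C with compounds at up to 57 uM. SteadyGlo luminescence gave expression; GF-AFC fluorescence gave viability.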
The depositor's hits bear a star; i = inactive; ? = inconclusive; nt = no result shown; ! = not confirmed by another sample; [ ] = dose if it differs, or a comment. Shown are actives, neighbours in structure and some others; about 3.8% of the full set was active somewhere. The call rests on the fitted dose curve; in most records, active means well fitted curve in the direction sought with a large enough effect; inconclusive means small, poorly fitted or top-dose-only effect, or another doubt; inactive means no such curve, though single readings can be large; an effect the other way counts as inactive or inconclusive. Potency means the concentration at half of the fitted maximal effect.

SMILES	A549 tox	HepG2 tox	ATXN viability	TGFb SMAD3 inh	Nrf2 inh	ATXN2 expr inh
CC(=O)Nc1nc(C)c(-c2csc(Nc3cccc(C(C)=O)c3)n2)s1	?	-12%	?	?	?	nt
COCCNC(=S)N1CCN(c2nc(-c3ccccc3)cs2)CC1	0%	-13%	i	?	-12%	-37%
CN(c1cccc(NC(=O)CN(c2ccc(F)cc2)S(C)(=O)=O)c1)S(C)(=O)=O	6%	-9%	i	5%	-22%	-16%
O=C(CC1SC(=Nc2cccc3ccccc23)N(Cc2ccccn2)C1=O)Nc1ccccc1Br (centres undefined)	-19%	-40%	i	-22%	5.2µM*	-20%
COc1ccc(NC(=O)CN(C)C(=O)c2ccccc2OCC(=O)Nc2cccc(C(F)(F)F)c2)cc1	1%	-1%	i	-23%	-8%	-9%
CCCCN1CC(COC)Oc2cccc(F)c2S1(=O)=O (centres undefined)	5%	-4%	i	-8%	5%	4%
CCOC(=O)N1CCN(Cc2nc3cc(NC(=O)c4ccccc4Cl)ccc3n2C(C)C)CC1	-16%	-29%	nt	?	24%	nt
CCNc1ccc(/C=C2\C=Cc3ccccc32)cc1	nt	-18%	nt	5%	nt	nt
Cc1ccc(N(C)S(=O)(=O)c2ccc(C)cc2)cc1	4%	-1%	i	20%	-1%	-9%
CCN(CC)c1ccc(S(=O)(=O)Nc2cc(Cl)ccc2Cl)cc1NC(=S)NC(=O)C1CCCC1	-16%	2%	i	?	18µM*	-8%
CN(Cc1cnc2nc(N)nc(N)c2n1)c1ccc(C(=O)N[C@@H](CCC(=O)O)C(=O)O)cc1	-18%	-69%	?	6%	1.5µM*!	32µM*!
COc1ccc(CCNc2ncnc3cc(OC)c(OC)cc23)cc1OC	-2%	-16%	i	-18%	21µM*	-30%[11.3 µM]
O=C(C[C@H]1C/C=C\C[C@@H](Cc2ccc(F)cc2)C(=O)OC[C@@H]2CCCN2C1=O)NCCO	2%	4%	i	1%	8%	11%
COc1ccc(NC(=O)Cc2ccc(Cl)c(Cl)c2)cn1	6%	-11%	i	-14%	0%	nt
Cc1ccc2ncnc(Nc3ccc(C)c(C)c3)c2c1	-1%	-15%	i	6%	15µM*	17%
Cc1cccc(NS(=O)(=O)c2ccc(C(=O)NCC(c3ccco3)N3CCCCC3)cc2)c1C (centres undefined)	-26%	-1%	i	-16%	21µM*	-14%
CCOc1ccc(C(=O)C(C)OC(=O)c2nc(Cl)ccc2Cl)cc1 (centres undefined)	3%	1%	i	0%	2%	2%
O=c1cc(-c2c(F)c(F)c(F)c(F)c2F)oc2ccccc12	-15%	-61%	?	-5%	?	22µM*
Cc1ccc(-c2csc(=Nc3cccnc3)n2CCCn2ccnc2)cc1C	-6%	3%	?	-33%	18µM*	-28%
O=[N+]([O-])c1ccccc1-c1ccc(CN2CCN(c3ccccc3)CC2)o1	1%	-21%	i	-18%	-3%	-1%
COc1cc2c3c(cccc3c1)C(=O)N(CCN1CCCC1)C2=O	nt	19%	i	14µM*	nt	nt
CCn1c(N)[n+](CC(=O)Nc2ccc(SC(F)F)cc2)c2ccccc21	0%	14µM*	i	?	-3%	?
NC(Cc1ccc(C(F)(F)F)cc1)c1csc(NC(=O)Nc2ccccc2Cl)n1 (centres undefined)	nt	-98%	?	?	nt	?
CC1=CC(C)(C)Nc2ccc(OC(=O)CN3C(=O)c4cccc5cccc(c45)C3=O)cc21	-4%	-19%	i	-4%	?	?
O=C(Nc1ccccc1Cl)N1CCC2(CC1)Oc1ccccc1C(=O)N2Cc1ccc(F)cc1	12%	-1%	nt	-3%	0%	nt
SMILES	A549 tox	HepG2 tox	ATXN viability	TGFb SMAD3 inh	Nrf2 inh	ATXN2 expr inh
Cc1cc(Cl)ccc1OCC(=O)Nc1cccc(-c2nc3ccccc3o2)c1	nt	3%	nt	-3%	nt	nt
O=C(NCCc1ccccc1F)c1ccc2c(c1)OCCO2	-2%	-18%	?	6%	?	0.56µM*
COc1ccc(C2(c3ccc(OC(C)=O)cc3OC(C)=O)CC(c3ccccc3)NC(=S)N2)cc1 (centres undefined)	?	-2%	i	-28%	21µM*	-22%
Cc1csc2ncnc(NCCc3ccccn3)c12	-15%	1%	i	-6%	-20%	-12%
CCC/C(=C1/c2ccccc2C(=O)N1c1ccccc1)c1ccc2[nH]ccc2c1	-5%	-28%	?	11µM*	-23%	-9%
COc1cccc(-c2nc(C(=O)NCC3CCCO3)cc3c2[nH]c2ccccc23)c1 (centres undefined)	-16%	-3%	nt	-9%	21µM*	?
COc1cc(OC)c(OC)cc1/C=C1/Cc2ccccc2C1=O	16%	10%	i	29%	3%	nt
Cc1[nH]c2ccc(C(=O)Nc3ccncc3)cc2c1C	-3%	-6%	i	-22%	12µM*	nt
Cc1cccc(C)c1Nc1c(-c2ccccn2)nc2ccccn12	?	-17%	10µM*	?	?	nt
Cc1nc2cc(NC(=O)c3ccc(S(=O)(=O)N(C)c4ccccc4)cc3)ccc2o1	-19%	0%	?	?	8.2µM*	?
Cc1nnc(N2CCCC(C(=O)NCc3ccc(OC(C)C)cc3)C2)c2nn(-c3ccccc3)c(C)c12 (centres undefined)	?	-25%	16µM*	-28%	?	?
Cc1nc2ccccc2c(=O)n1-c1ccc(NC(=O)C(F)(F)F)cc1	9%	-6%	i	?	nt	6%
COc1c([N+](=O)[O-])ccc(N)c1N	nt	2%	nt	-1%	nt	nt
CCc1ccc(OCC(=O)NNC(=S)NC(=O)C2CC2)c(Br)c1	-15%	1%	i	-1%	6.5µM*	?
CSc1ccccc1NC(=O)CSc1nnnn1-c1ccccc1SC	2%	-19%	i	-7%	6%	82%
CSc1oc(-c2ccccc2)nc1S(=O)(=O)c1ccc(F)cc1	2%	-21%	i	?	-15%	7%
Cc1ccc(N(CC(O)CN2C(=O)NC(C)(C)C2=O)S(=O)(=O)c2ccc([N+](=O)[O-])cc2)cc1 (centres undefined)	-2%	-8%	?	0%	-4%	nt
Cc1ccccc1NC(=O)c1nc(S(C)(=O)=O)ncc1Cl	-5%	-119%	nt	16µM*	3%	nt
